# Screening data: PubChem BioAssay, several laboratories
# In the library only some 5.3% were active in any assay of this set; here they are far more common.
# M18AAP inhibitor: blocks P. falciparum M18 aspartyl aminopeptidase; recombinant PfM18AAP, H-Glu-NHMec fluorogenic cleavage; inhibition, % at 7.35 µM; 290,000 compounds, 1.2% hits; AID 1822;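 active means inhibition above the campaign mean inhibition over all tested compounds plus 3 SD, cut at about 28% in these data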;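 further: 0% = plate median of test compound wells and 100% = 2 mM ZnCl2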
# ALR H2O2 inh: inhibitors of human sulfhydryl oxidase ALR. P55789. purified ALR, DTT oxidation, H2O2 HRP-luminol luminescence. inhibition, % (test concentration not listed). 290,000 compounds, 3.8% hits. AID 485317;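 active means mean replicate inhibition above about 79%, with every replicate also reaching it, limit read from the data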
# Target sequence (P55789 whole entry, looked up): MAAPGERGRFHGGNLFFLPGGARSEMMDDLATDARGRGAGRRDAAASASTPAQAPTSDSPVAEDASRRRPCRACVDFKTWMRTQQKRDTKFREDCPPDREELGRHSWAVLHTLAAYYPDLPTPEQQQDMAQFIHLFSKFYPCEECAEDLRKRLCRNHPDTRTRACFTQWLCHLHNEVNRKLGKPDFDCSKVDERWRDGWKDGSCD
# HIF act: HIF pathway transcriptional activation | AID 1910 | activation, % at 7.5 µM (by protocol) | U2OS HRE-luciferase reporter, luminescence; normalized: DMSO 0%, desferrioxamine 100% | 300,000 compounds, 0.32% hits;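 active means mean activation of at least 10% of the iron chelator positive control signal, with at least half of replicates also reaching 10%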
# SUMO Mot1 rescue: inhibitors of SUMOylation pathway: yeast Mot1-301 growth rescue; growth rescue, % at 18.8 µM; S. cerevisiae Mot1-301 growth rescue, ATP luminescence, 38.5C; percent above DMSO median, 100 means doubled; 320,000 compounds, 1% hits;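 active means every valid replicate shows activation above 250% relative to neutral control wells; inactive means the rest, any valid replicate at or below 250%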;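 further: OY570 slx delta 5 strain wells were the positive control but not used for scaling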
# The depositor's hits bear a star; x = not tested or not shown.
SMILES,M18AAP inhibitor,ALR H2O2 inh,HIF act,SUMO Mot1 rescue
COc1cc(/C=N/NC(=O)C(=O)NCC2CCCO2)ccc1O (centres undefined),2,99*,0,-18
CCOc1ccc(NC(=O)CSC(N)=O)cc1,12,99*,0,10
CCCCOc1cccc(NC(=O)CSc2nccn2C)c1,-17,99*,1,2
CC(=O)OCC1(C)CN(c2ccccc2)N(C(=O)c2ccc(C(C)(C)C)cc2)C1=O (centres undefined),-14,x,0,x
CN(CCNC(=O)C1CCN(S(=O)(=O)c2cnc[nH]2)CC1)Cc1ccccc1,-6,14,-2,9
CCN(CC)C(=N)/C(C#N)=N/Nc1ccccc1,1,87*,2,16
CC(=C\c1ccccc1)/C=C1/SC(=S)N(CCCC(=O)O)C1=O,-6,14,-52,-18
Cc1c(C(=O)N2CCN(S(C)(=O)=O)CC2)oc2ccccc12,1,-12,0,-26
Cc1ccc(C(=O)CSc2n[nH]c(-c3ccco3)n2)cc1C,4,97*,0,100
Cc1cc[n+](-c2[nH]c(=O)sc2/C=N/N=C(\[O-])c2ccncc2)cc1C,29*,18,0,-4
c1coc(CSSCc2ccco2)c1,x,98*,x,41
O=C(CSc1nc2c(cnn2-c2cccc(Cl)c2)c(=O)[nH]1)NCCC1=CCCCC1,x,29,x,-9
CC(=O)Nc1ccc(S(=O)(=O)N2CCN=C2SCc2ccccc2C)cc1,2,98*,0,5
O=C(CCCCl)NC(=S)Nc1ccc(N2CCOCC2)cc1,0,x,-1,-12
Cn1c(-c2ccccc2)n[nH]c1=S,-3,93*,1,-6
CC(=O)c1ccc(N2CCN(c3ccc(C(N)=O)cc3[N+](=O)[O-])CC2)cc1,-2,-7,0,1
CC(C)c1nc(SCC(=O)Nc2ccc(C(=O)O)cc2)c2c3c(sc2n1)CCCC3,1,99*,0,362
C=CCc1ccc(O)c(-c2ccc(O)c(CC=C)c2)c1,0,98*,0,12
Cc1cccc(-c2nc(CSCC(=O)N3CCN(c4ccccn4)CC3)c(C)o2)c1,3,x,-1,-10
Cc1ccc(-n2nc(-c3ccc(N)cc3)cc2N)cc1,1,98*,0,-6
Cc1ccc(S(=O)(=O)NNC(=S)Nc2ccccc2)cc1,11,99*,1,-2
O=C(Cc1ccc(Cl)cc1)N/N=C/c1ccncc1,8,-2,0,3
COCc1c(C(=O)NCCOc2ccc(Cl)cc2)oc2ccccc12,x,-3,x,-2
CCCn1c(SCC(=O)NC2CCCCC2)nnc1-c1ccco1,2,x,0,-12
NNC(=O)c1ccc(N2CCCCCC2)c([N+](=O)[O-])c1,-4,-7,0,112
SMILES,M18AAP inhibitor,ALR H2O2 inh,HIF act,SUMO Mot1 rescue
CCOC(=O)CNC(=S)N(CCCN1CCCC1)Cc1cccs1,-1,99*,0,16
CCn1c(-c2ccccn2)nc2cc(S(=O)(=O)N(C)C)ccc21,2,99*,1,13
CCN(CC(=O)Nc1ccccc1OC)C(=O)CN1C(=O)NC(C)(c2ccccc2)C1=O (centres undefined),x,0,x,-5
COCC(C)n1c(SCC(=O)NNC(=O)c2ccc(F)cc2)nc2ccccc2c1=O (centres undefined),3,x,0,346*
Cc1ccc(CN2CCC(N3CC(C)OC(C)C3)CC2)cc1 (centres undefined),-4,8,1,54
Cc1oc(-c2ccc3c(c2)OCCO3)cc1C(=O)NCC(=O)O,11,4,1,-14
CCNC(=S)Nc1ccc(N(c2ccccc2)C(C)C)cc1,26,32,0,14
Cc1cc(Cl)c2oc(C(=O)N3CCN(c4ccncc4)CC3)c(C)c2c1,2,x,-3,450*
Cc1c(Cc2ccccc2)sc(/N=C/c2c(O)ccc3ccccc23)c1C(N)=O,42*,-19,1,46
O=C(c1cccc(Br)c1)N1CCN(S(=O)(=O)N2CCOCC2)CC1,-1,-4,0,333*
O=C(N/N=C/c1c(O)ccc2ccccc12)c1[nH]ncc1Br,7,-29,115*,-28
COc1ccc(NC2CCCN(C(=O)c3cccc(N4CCNC4=O)c3)C2)cc1 (centres undefined),5,99*,0,-11
O=C(Nc1ccc(C(F)(F)F)cc1)N1CCN(c2ccnc3cc(Cl)ccc23)CC1,-6,-7,-1,43
COc1ccc(-c2nc(CS(=O)(=O)CC(=O)NCCCN3CCOCC3)c(C)o2)cc1,-2,-1,0,-1
O=C(NCc1cccs1)C(=O)NCC(c1ccco1)N1CCN(c2ccccc2)CC1 (centres undefined),-4,98*,0,7
COc1ccc2cc(CN(CC3CCCO3)C(=S)NCc3ccco3)c(=O)[nH]c2c1 (centres undefined),0,-7,0,8
O=C(N1CCN(c2ccccc2)CC1)C12CC3CC(CC(C3)C1)C2,-1,65,0,16
COc1ccc(C)cc1NC(=O)c1ccccc1N(C)S(=O)(=O)c1ccccc1,5,-1,-1,-9
CCc1cccc(Oc2nn[nH]n2)c1,1,98*,0,-2
CC(C)CC1NC(=O)c2cc(Cl)ccc2-n2c1nc1cc(F)ccc1c2=O (centres undefined),x,6,x,-1
Nc1nc(C(=O)N2CCOCC2)nn1C(=O)c1ccc(Cl)cc1,-15,86*,0,-9
O=C(COC(=O)c1cccc(F)c1)Nc1ccc(Cl)cn1,x,-2,x,10
COc1cccc(CNc2ccc3[nH]c(=O)[nH]c3c2)c1OCc1ccccc1F,-58,99*,-1,-7
c1ccc2c(c1)CCCN2Cc1nnnn1CC1CCCO1 (centres undefined),6,26,0,-8
CC/C(C)=N/Nc1nc(-c2cc3cccc(OC)c3oc2=O)cs1,20,98*,2,14
SMILES,M18AAP inhibitor,ALR H2O2 inh,HIF act,SUMO Mot1 rescue
COc1ccc(CN=Cc2c(C(=O)O)[nH]c3ccccc23)cc1,-12,1,0,-13
Cc1ccc(C)c(S(=O)(=O)N2CCN(C(=O)Cn3c(=O)cnc4ccccc43)CC2)c1,x,-5,0,-3
COc1ccc(-n2nnnc2-c2ccc(S(C)(=O)=O)cc2Cl)cc1,2,x,0,38
CC(C)(C)c1ccc(OCCn2nc(C(=O)O)c3ccccc3c2=O)cc1,4,2,0,0
O=C(COc1ccccc1F)Nc1ccccc1C(=O)NC1CC1,x,x,x,7
O=C(O)CN1C(=O)/C(=C\c2cccc(OC(=O)c3ccco3)c2)SC1=S,-2,21,-45,417*
CC1CN(C(=O)CCNC(=O)c2ccc(Cl)cc2)CC(C)O1 (centres undefined),-1,-6,0,2
Cc1ccc2nccc(C(=O)N3CCCC(Nc4ccc(C)c(C)c4)C3)c2c1 (centres undefined),16,99*,0,5
O=c1ccc2cc3c([nH]c4ccc(Br)cc43)oc-2c1O,10,99*,-1,-20
CN(NC(=O)c1ccco1)c1nc2ccccc2nc1C(F)(F)F,-7,-14,0,81
